Bioassay records: PubChem BioAssay, National Center for Advancing Translational Sciences (NCATS)
PLK1 PBD inh = blocks phosphopeptide binding to human PLK1 polo-box domain; P53350; Plk1 PBD binding of FITC phosphopeptide, fluorescence polarization; Potency, µM, for inactives: max response, negative = inhibition, most hits filed as inhibitors; hit rate 2.8% among 360,000; AID 720504; also: series mostly up to about 57 µM; nearly all actives have a fitted effect of over 65% in size
Target sequence (P53350 whole entry, looked up, the tested form may be a part): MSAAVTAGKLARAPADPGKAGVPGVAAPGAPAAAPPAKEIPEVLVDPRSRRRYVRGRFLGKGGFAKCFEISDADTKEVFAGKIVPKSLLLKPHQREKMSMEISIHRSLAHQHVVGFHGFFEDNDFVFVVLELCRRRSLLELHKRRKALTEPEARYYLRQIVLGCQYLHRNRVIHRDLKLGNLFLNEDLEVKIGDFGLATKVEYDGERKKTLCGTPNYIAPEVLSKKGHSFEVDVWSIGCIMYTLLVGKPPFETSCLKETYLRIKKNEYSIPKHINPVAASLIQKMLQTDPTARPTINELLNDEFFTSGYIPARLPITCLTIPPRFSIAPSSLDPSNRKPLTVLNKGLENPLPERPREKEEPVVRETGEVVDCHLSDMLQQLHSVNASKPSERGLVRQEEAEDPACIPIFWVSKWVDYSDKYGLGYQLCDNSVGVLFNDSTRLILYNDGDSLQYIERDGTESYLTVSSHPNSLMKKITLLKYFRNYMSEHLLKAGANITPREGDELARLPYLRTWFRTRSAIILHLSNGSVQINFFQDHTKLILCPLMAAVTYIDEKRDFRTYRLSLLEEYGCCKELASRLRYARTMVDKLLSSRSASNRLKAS
Tau fluor cs = counter-screen for tau fibril formation inhibitors; tau K18 P301L Alexa594 fluorescence, heparin fibrillization; Potency, µM (top dose mostly 57.7 µM), inactives show top-dose activity change, negative = decrease; hit rate 0.93% among 280,000; AID 1463; also: nearly all actives have a fitted effect of over 55% in size
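Human K18 P301L tau (15 uM unlabeled plus 0.24 uM Alexa 594-labeled, final) in 100 mM sodium acetate pH 7 was mixed with compound and 20 uM heparin and incubated 6 hr at 37 C.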
VDR inh = inhibitors of human vitamin D receptor; P11473; VDR-SRC2-3 peptide fluorescence polarization, 2 h; Potency, µM, for inactives: max response, negative = inhibition, usual class: inhibitors; hit rate 0.93% among 400,000
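Two reagent solutions held at 4 deg C in the dark were dispensed, compounds pinned at 23 nl, and the mixture incubated 2 h at room temperature. Read-out: fluorescence polarization of VDR–SRC2-3 peptide binding.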
Tau FP inhib = inhibitors of human tau fibril formation; K18 P301L tau heparin fibrillization, Alexa594 FP, 6 h; Potency, µM (series often up to 57.7 µM), inactives show at the top dose activity, negative = inhibition, most hits filed as inhibitors; hit rate 0.39% among 280,000; AID 1468; P10636; also: nearly all actives have a fitted effect of over 55% in size
Target sequence (P10636 561-689 P618L limits assumed): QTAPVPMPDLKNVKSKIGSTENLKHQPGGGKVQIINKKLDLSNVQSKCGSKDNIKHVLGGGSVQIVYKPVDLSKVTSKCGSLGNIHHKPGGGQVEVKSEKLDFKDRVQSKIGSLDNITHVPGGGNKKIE
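Human K18 P301L fragment (15 uM unlabeled plus 0.24 uM Alexa 594-labeled) in 100 mM sodium acetate pH 7 with compound, aggregation induced by 20 uM heparin for 6 hr at 37 C. ThT (30 uM) added for 1 hr, then Alexa 594 FP read.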
Tau ThT inhib = tau fibrillization inhibition (ThT binding). P10636. hit rate 2.1% among 270,000. recombinant tau K18 P301L (four-repeat tau fragment), heparin-induced fibrillization, ThT fluorescence. Potency, µM (series often up to 57.4 µM), for the others: at the top dose activity, negative = inhibition, most hits filed as inhibitors. AID 1460; also: nearly all actives have a fitted effect of over 55% in size
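Heparin-induced fibrillization of the P301L-mutant K18 repeat-domain fragment of human tau was followed by ThT binding in quantitative high-throughput format.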
Sfp PPTase inh = Sfp phosphopantetheinyl transferase inhibition; Q9F4F7; Biochemical Sfp PPTase activity, qHTS; Potency, µM, for the others: largest response in the series, negative = inhibition, actives largely listed as inhibitors; hit rate 3.5% among 310,000;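 also: the enzyme is Sfp with the accession as filed and its product quenches rhodamine fluorescence; 0% = enzyme reaction without inhibitor and -100% = no enzyme wells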
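Sfp 15 nM + cpd, 15 min RT; start w/ rhodamine-CoA 5 uM, BHQ-2-YbbR 12.5 uM (final); 50 mM Hepes pH 7.6, 10 mM MgCl2, 0.01% NP-40, 0.01% BSA; read 525/598 nm at 0 and 30 min.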
Active calls of the source: *; ? = inconclusive; · = no result shown; [ ] = dose if it differs, or a comment. A selection: hits, their analogues and other compounds. The true share with any hit is near 6%. Calls follow the shape of the dose curve; as a rule, active = well fitted curve in the direction sought with a large enough effect; inconclusive = small, poorly fitted or top-dose-only effect, or another doubt; inactive = no such curve, though single readings can be large; an effect the other way counts as inactive or inconclusive. Unless noted, % is scaled to controls: 0 for no effect and ±100 for the full control effect; potency is read from the fitted curve at half-maximal effect.

SMILES | PLK1 PBD inh | Tau fluor cs | VDR inh | Tau FP inhib | Tau ThT inhib | Sfp PPTase inh
Cc1cccc(N2C(=O)NC(=O)/C(=C/c3ccc([N+](=O)[O-])o3)C2=O)c1 | 10.6µM* | 2.2% | ? | 4.5% | 0.2% | 12.6µM*
C[C@H](N)Cc1cnc[nH]1 | · | -0.3% | -6.2% | -7.4% | -7.9% | 6.1%
Cc1ccc(/C=C2/C(=O)NC(=O)N(CCc3ccc(F)cc3)C2=O)s1 | 0.947µM* | -3.9% | ? | 2.2% | ? | 6.7%
CC(=O)C[C@H](c1ccccc1)c1c(O)c2ccccc2oc1=O | · | · | 12.5% | · | · | 10.1%
CC1(C)OC(c2ccccc2)=C/C(=C/C=C2C(=O)NC(=O)NC2=O)O1 | 26.6% | -14.5% | -8.1% | -6.4% | ? | -28.8%
CCc1ccc(C(=O)NN(C(=O)c2cc(C)cc(C)c2)C(C)(C)C)cc1 | · | -10.9% | · | 1.9% | -1.9% | 22.5%
O=C1NC(=O)N(Cc2ccc(F)cc2)C(=O)/C1=C\c1ccoc1 | 2.67µM* | -11.5% | -1.3% | -3.7% | -13.7% | -27.5%
C[C@@H]1C[C@@H]2[C@H]([C@H]3C=C(COC(=O)c4ccccc4)[C@@H](O)[C@]4(O)[C@@H](O)C(OC(=O)c5ccccc5)=C[C@@]14C3=O)C2(C)C | · | · | -4.7% | · | · | 10.4%
Cc1cc(C=C2C(=O)NC(=O)NC2=O)c(C)n1-c1cccnc1 | ? | -3.5% | -4.9% | -7.5% | -12.6% | -13.1%
Cc1ccc(C(=O)N[C@@H](C)CN2C3=NC[C@H](Cc4ccccc4)N3C[C@H]2Cc2ccc(O)cc2)cc1Br | -13.7% | -14.0% | -6.4% | 5.8% | ? | 56.2µM*
c1ccc(CN2CCC3(CCNCC3)CC2)cc1 | · | · | ? | · | · | -11.7%
Cc1cc(/C=C2\C(=O)NC(=O)N(c3ccc(F)cc3)C2=O)c(C)n1-c1ccc(C(=O)O)cc1 | ? | -19.6% | -5.0% | -13.5% | ? | -26.8%
CCN(CC)c1nc2c(C)cccn2c(=O)c1C=C1C(=O)NC(=O)NC1=O | -15.7% | -21.4% | 9.0% | -17.5% | ? | 2.4%
COc1ccc(N2C(=O)NC(=O)/C(=C/c3cccc(OC(=O)c4cccs4)c3)C2=O)cc1Cl | 18.9µM* | -19.9% | ? | ? | ? | ?
CC(=O)N1CCN(CC(=O)Nc2ccc(C#N)c(Cl)c2)CC1 | 3.3% | -4.1% | -5.9% | -10.4% | -2.7% | 8.8%
CN(C)[C@@H](Cc1ccccc1)c1ccccc1 | · | · | 5.0% | · | · | 24.0%
CC(=O)Oc1c2c(c(CC=C(C)C)c3c1C(=O)C1=CC4CC5C(C)(C)OC(C/C=C(\C)C(=O)O)(C4=O)[C@]15O3)OC(C)(CCC=C(C)C)C=C2 (stereo partly drawn) | · | ? | 1.26µM* | 10µM* | 7.08µM* | 25.1µM*
CC(=O)OC[C@H](N)C(=O)c1ccccc1 | · | -9.7% | · | 5.0% | -12.9% | -0.9%
CC(=O)OCC1=C[C@H]2[C@@H]3C(C)(C)[C@]3(OC(=O)Cc3ccccc3)C[C@@H](C)[C@]2(O)[C@@H]2C=C(C)C(=O)[C@@]2(O)C1 | · | · | -1.8% | · | · | 15.3%
O=C1NC(=O)c2c1c1c3ccccc3n3c1c1c2c2ccccc2n1C1CCC3O1 | · | · | 2.6% | · | · | 1.6%
C[C@]12CC[C@H](O)C[C@H]1CCC1C2CC[C@]2(C)[C@@H](c3ccc(=O)oc3)C[C@H]3O[C@]132 (stereo partly drawn) | · | · | ? | · | · | 0.4%
CC/C=C\C/C=C\C/C=C\C/C=C\C/C=C\CCCC(=O)NCCCC(=O)O | · | -1.8% | -9.8% | 5.7% | -1.9% | 17.7%
O=C1NC(=O)N(Cc2ccccc2)C(=O)/C1=C/N1CCCc2ccccc21 | 26.7µM* | -23.9% | ? | ? | 10µM* | -25.8%
CCOP(=O)(/C=C(\Cl)c1ccccc1)C(O)c1ccc(F)cc1 (stereo not drawn) | 21.2µM* | · | ? | · | · | 12.3%
CCOP(=O)(OCC)C(NC(=O)c1cccc(C)c1)C(Cl)(Cl)Cl (stereo not drawn) | -4.5% | 10.9% | ? | 10.2% | 6.2% | 7.9%
SMILES | PLK1 PBD inh | Tau fluor cs | VDR inh | Tau FP inhib | Tau ThT inhib | Sfp PPTase inh
O=C(c1ccncc1)N1CCC2(CC1)CN(Cc1ccccc1)C2 | · | · | 13.1% | · | · | 21.6%
Cc1ccc(CNCCc2ccc(F)cc2)s1 | 1.2% | · | -8.0% | · | · | 6.3%
NC(CP(=O)(O)O)C(=O)O (stereo not drawn) | · | -3.5% | 10.0% | 0.3% | 1.5% | ?
O=[N+]([O-])c1cccc(CN2CCN(Cc3ccc(Cl)cc3)CC2)c1 | -16.1% | -14.3% | 0.5% | ? | -6.8% | ?
Cc1cccc(N2C(=O)NC(=O)/C(=C\C=C\c3ccco3)C2=O)c1 | ? | -4.9% | ? | ? | 10µM* | 44.7µM*
CCCOCCN(C(=O)CCl)c1c(CC)cccc1CC | · | · | 11.4% | · | · | 14.1%
C[C@@H](Cc1cccc(C(F)(F)F)c1)NCCCc1ccccc1 | · | -9.3% | -19.9% | -2.5% | 0.1% | -21.1%
O=C1NC(=O)N(Cc2ccccc2)C(=O)/C1=C\C=C\c1ccco1 | 110.2% | -21.5% | ? | ? | 14.1µM* | -25.9%
CN1[C@H](CC(=O)c2ccccc2)CCC[C@H]1C[C@H](O)c1ccccc1 | · | -3.2% | 7.9% | -1.1% | -2.6% | 2.2%
Cc1ccc(N2C(=O)NC(=O)/C(=C/c3ccc(OC(=O)c4cccs4)cc3)C2=O)cc1 | 9.47µM* | -12.6% | ? | -8.6% | ? | 44.7µM*
CSc1ncc(/C=C2/C(=O)NC(=O)N(c3ccc(C(C)C)cc3)C2=O)cn1 | 15µM* | -18.0% | ? | ? | 25.1µM* | 79.4µM*
CN(Cc1ccccc1)C(=O)c1ccc(NC(=O)C2CCN(C(=O)OC(C)(C)C)CC2)cc1 | 29.9µM* | · | -2.9% | · | · | ·
Cc1ccc(N2C(=O)NC(=O)/C(=C\C=C\c3ccco3)C2=O)cc1 | 1.89µM* | ? | ? | 12.6µM* | · | ?
COc1ccc2o/c(=N\O)c(C(=O)Nc3ccc(C)cc3)cc2c1 | -17.2% | -23.8% | -13.4% | -12.3% | 15.8µM* | ?
O=C(O)CC1OCC=C2CN3CCC45C6=CC(=O)C(=O)C([N+](=O)[O-])=C6NC4C1C2CC35 (stereo not drawn) | ? | ? | 79.4µM* | ? | 7.08µM* | 14.1µM*
O=C(NCc1ccccc1)c1cccn(Cc2cccc(Cl)c2)c1=O | -5.2% | · | -24.0% | · | · | 4.0%
CN1C(=O)C(Cc2ccsc2)C(=O)N(C)C1=O | ? | -20.7% | ? | 31.6µM* | 25.1µM* | 28.2µM*
